Measured values published in PubChem BioAssay (EPA / NIEHS).
Active and inactive are the calls of the source. How the source made its calls: active means hit-call score of the fitted dose curve at least 0.9, where 1 is the maximum; inactive means score below 0.9.

Experiments:
Conditions in all cases: primary human HUVEC with PBMC; actives raise or lower the signal
[1] = read-out: Macrophage colony-stimulating factor (MCSF), CSF1 (gene 1435); assay: BSK_LPS_MCSF: BioMAP Diversity Plus: LPS Assay for Macrophage colony-stimulating factor (MCSF) Biomarker Activity (AID 2283083)
Method in brief: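 Human umbilical vein endothelial cells co-cultured with peripheral blood mononuclear cells were exposed to compound for 24 h. M-CSF levels were measured by ELISA, and bidirectional curve fitting used DMSO as the negative control and baseline.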

[2] = read-out: Tissue Factor, F3 (gene 2152); assay: BSK_LPS_TissueFactor: BioMAP Diversity Plus: LPS Assay for Tissue Factor Biomarker Activity (AID 2283084)
Method in brief: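 Human umbilical vein endothelial cells co-cultured with peripheral blood mononuclear cells were dosed and stimulated with LPS. Cell-surface CD142 was quantified by ELISA at 24 h. Activity was fitted bidirectionally against DMSO baseline.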

[3] = read-out: Tumor necrosis factor (Homo sapiens) (UniProt P01375); assay: BSK_LPS_TNFa: BioMAP Diversity Plus: LPS Assay for Tumour Necrosis Factor alpha (TNFa) Biomarker Activity (AID 2283085);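 on AC50: TNFa protein level quantified by ELISA in the co-culture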
Method in brief: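 HUVEC/PBMC co-culture, LPS-stimulated; 24 h post-dose; TNFa by ELISA; gain or loss of signal fitted bidirectionally vs DMSO baseline.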

[4] = read-out: Vascular cell adhesion molecule 1 (VCAM1), VCAM1 (gene 7412); assay: BSK_LPS_VCAM1: BioMAP Diversity Plus: LPS Assay for Vascular cell adhesion molecule 1 (VCAM1) Biomarker Activity (AID 2283086)
Method in brief: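 ELISA read-out of VCAM-1 at 24 h post-dosing in an LPS-driven HUVEC/PBMC primary human co-culture; gain or loss of signal fitted bidirectionally against DMSO baseline. Cytotoxicity tracked in parallel cultures by SRB total-protein staining.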

CD38, CD38 (gene 952) = assay: BSK_SAg_CD38: BioMAP Diversity Plus: SAg Assay for CD38 Biomarker Activity (AID 2283087)
Method in brief: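 Measures CD38 on a human endothelial/PBMC co-culture driven by SEB and TSST-1, 24 h after compound exposure, using ELISA with fluorescence detection; DMSO defines baseline for bidirectional curve fitting.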

CD40, CD40 (gene 958) = assay: BSK_SAg_CD40: BioMAP Diversity Plus: SAg Assay for CD40 Biomarker Activity (AID 2283088)
Method in brief: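 Human umbilical vein endothelial cells co-cultured with PBMC; CD40 levels measured by ELISA with fluorescence read-out 24 h after chemical dosing. Gain or loss of signal fitted bidirectionally against DMSO baseline.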

CD69, CD69 (gene 969) = assay: BSK_SAg_CD69: BioMAP Diversity Plus: SAg Assay for CD69 Biomarker Activity (AID 2283089);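 on AC50: cell surface CD69 protein quantified by ELISA with fluorescence detection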
Method in brief: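 ELISA, fluorescence read-out: CD69 on human umbilical vein endothelial cell + PBMC co-culture, 24 h post-dosing. Gain or loss of signal fitted bidirectionally against DMSO baseline.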

[5] = read-out: Monocyte Chemoattractant Protein-1 (MCP1), CCL2 (gene 6347); assay: BSK_SAg_MCP1: BioMAP Diversity Plus: SAg Assay for Monocyte Chemoattractant Protein-1 (MCP1) Biomarker Activity (AID 2283090)
Method in brief: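 Values derive from bidirectional fitting of ELISA-measured MCP1 against DMSO controls. Readings were taken 24 h after dosing human vascular endothelial cells co-cultured with peripheral blood mononuclear cells under superantigen stimulation.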

[6] = read-out: E-selectin (Homo sapiens) (UniProt P16581); assay: BSK_SAg_Eselectin: BioMAP Diversity Plus: SAg Assay for Eselectin Biomarker Activity (AID 2283091)
Method in brief: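 HUVEC co-cultured with PBMC, compound dosed then read at 24 h; E-selectin measured by ELISA. Activity fitted bidirectionally against DMSO as negative control and baseline.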

[7] = read-out: Monokine induced gamma interferon (MIG), CXCL9 (gene 4283); assay: BSK_SAg_MIG: BioMAP Diversity Plus: SAg Assay for Monokine induced gamma interferon (MIG) Biomarker Activity (AID 2283092)
Method in brief: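 ELISA readout of MIG/CXCL9; primary human umbilical vein endothelial cells co-cultured with peripheral blood mononuclear cells; 24 h post-dose; gain/loss fit vs DMSO baseline.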

Measured: AC50

Chain of E-selectin (Homo sapiens) (P16581 whole entry, looked up): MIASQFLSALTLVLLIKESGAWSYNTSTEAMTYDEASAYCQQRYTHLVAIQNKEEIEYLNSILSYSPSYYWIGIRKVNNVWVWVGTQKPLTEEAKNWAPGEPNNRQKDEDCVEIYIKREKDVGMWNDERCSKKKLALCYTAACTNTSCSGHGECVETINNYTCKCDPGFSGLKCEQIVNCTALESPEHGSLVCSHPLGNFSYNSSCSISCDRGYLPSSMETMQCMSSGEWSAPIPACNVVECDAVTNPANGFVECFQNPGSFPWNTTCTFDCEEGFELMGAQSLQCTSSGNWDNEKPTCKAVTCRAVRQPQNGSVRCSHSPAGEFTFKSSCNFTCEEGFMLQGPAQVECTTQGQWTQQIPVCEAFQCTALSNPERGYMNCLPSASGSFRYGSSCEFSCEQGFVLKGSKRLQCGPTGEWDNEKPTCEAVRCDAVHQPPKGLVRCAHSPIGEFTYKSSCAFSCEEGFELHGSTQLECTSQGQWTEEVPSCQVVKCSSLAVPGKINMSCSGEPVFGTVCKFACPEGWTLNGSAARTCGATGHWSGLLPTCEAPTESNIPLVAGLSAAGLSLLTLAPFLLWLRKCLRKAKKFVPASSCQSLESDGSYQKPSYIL
Chain of Tumor necrosis factor (Homo sapiens) (P01375 whole entry, looked up): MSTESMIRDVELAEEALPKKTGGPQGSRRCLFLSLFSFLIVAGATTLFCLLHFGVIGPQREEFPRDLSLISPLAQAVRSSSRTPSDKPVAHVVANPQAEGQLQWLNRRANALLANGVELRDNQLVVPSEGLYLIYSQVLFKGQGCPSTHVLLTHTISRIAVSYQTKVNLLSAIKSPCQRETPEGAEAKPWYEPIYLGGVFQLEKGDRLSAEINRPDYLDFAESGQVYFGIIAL

CCCCC(CC)COC(=O)c1ccc(C(=O)OCC(CC)CCCC)cc1 (stereo not drawn)
inactive: all assays above

COc1ccc(-n2nc(C(F)F)cc2-c2ccc(S(C)=O)cc2)cc1 (stereo not drawn)
active: [3] 2.57 µM | CD69, CD69 (gene 969) 2.28 µM | [5] 1.13 µM | [6] 1.21 µM
inactive: all other assays above

O=C(O)c1cc(N=Nc2ccc(S(=O)(=O)Nc3ccccn3)cc2)ccc1O
inactive: all assays above

C[C@](N)(Cc1ccc(O)c(O)c1)C(=O)O
inactive: all assays above

CCOC(=O)CC(CC(=O)OCC)(OC(C)=O)C(=O)OCC
inactive: all assays above

O=C1OC(=O)C2C3C=CC(C3)C12 (stereo not drawn)
inactive: all assays above

CC(O)CN(CCN(CC(C)O)CC(C)O)CC(C)O (stereo not drawn)
inactive: all assays above

CC(C)(O)c1coc(S(=O)(=O)NC(=O)Nc2c3c(cc4c2CCC4)CCC3)c1
active: [3] 0.405 µM
inactive: all other assays above

CCOC(=O)c1ccc(C2CCC(NC[C@H](O)COc3ccc(O)c(NS(C)(=O)=O)c3)CC2)cc1 (stereo partly drawn)
active: [1] 18.7 µM | [4] 28.1 µM | CD38, CD38 (gene 952) 32.4 µM | CD69, CD69 (gene 969) 29.8 µM | [5] 11.6 µM
inactive: all other assays above

O=C1CCC(N2C(=O)c3ccccc3C2=O)C(=O)N1 (stereo not drawn)
inactive: all assays above

CCc1cc(SCc2sc(-c3ccc(C(F)(F)F)cc3)nc2CN2CCN(c3ccc(OC)cc3)CC2)ccc1OCC(=O)O
active: [1] 13.3 µM | [2] 30.2 µM | [3] 38.1 µM | [4] 24.7 µM | CD38, CD38 (gene 952) 10.3 µM | CD40, CD40 (gene 958) 11.7 µM | CD69, CD69 (gene 969) 15.1 µM | [5] 11.4 µM | [6] 12.2 µM | [7] 14.1 µM

CC(C)c1cccc(C(C)C)c1N1C(=O)c2ccc(O)cc2C1=O
inactive: [2] | [3]
active: [1] 9.36 µM | [4] 10.1 µM | CD38, CD38 (gene 952) 13.6 µM | CD40, CD40 (gene 958) 18.9 µM | CD69, CD69 (gene 969) 19.1 µM | [5] 37.1 µM | [7] 32 µM

CNS(=O)(=O)c1cc(C(=O)N2CCC(CCN3C4CCC3CC(n3c(C)nc5ccccc53)C4)(c3cccc(F)c3)CC2)c(Cl)cc1F (stereo not drawn)
inactive: [2] | [3] | [6] | [7]
active: [1] 18.3 µM | [4] 5.99 µM | CD38, CD38 (gene 952) 28.9 µM | CD40, CD40 (gene 958) 23.2 µM | CD69, CD69 (gene 969) 20 µM | [5] 27.5 µM

C1N2CN3CN1CN(C2)C3
not listed: [6]
inactive: all other assays above

O=c1n(CC2CO2)c(=O)n(CC2CO2)c(=O)n1CC1CO1 (stereo not drawn)
inactive: [2] | [3] | [7]
active: [1] 20 µM | [4] 21.8 µM | CD38, CD38 (gene 952) 18.5 µM | CD40, CD40 (gene 958) 20 µM | CD69, CD69 (gene 969) 20 µM | [5] 20 µM

Cc1ccc(O)cc1
not listed: [6]
inactive: all other assays above

On1ccccc1=S
active: [4] 19.8 µM | CD38, CD38 (gene 952) 12.2 µM | CD40, CD40 (gene 958) 27.8 µM | CD69, CD69 (gene 969) 12.2 µM | [5] 13 µM | [6] 8.16 µM | [7] 19.8 µM
inactive: [1] | [2] | [3]

CCCCC(CC)COC(=O)CCCCCCCCC(=O)OCC(CC)CCCC (stereo not drawn)
not listed: [6]
inactive: all other assays above

CCCCCCCCCCCCCCCO
inactive: [2] | [7]
active: [1] 31 µM | [3] 3.97 µM | [4] 32.4 µM | CD38, CD38 (gene 952) 32.6 µM | CD40, CD40 (gene 958) 37.3 µM | CD69, CD69 (gene 969) 31.7 µM | [5] 33.3 µM

CC(C)CCO
inactive: all assays above

CC(C)=CCCC(C)=CC=O
active: [4] 33.7 µM
not listed: [6]
inactive: all other assays above
